CHT allo act – human CHT allosteric activation; Q9GZV3; CHT-expressing cells, membrane potential dye, choline EC20; active compounds read high; LV-AA mutant CHT in HEK293 cells; B-score at 10 µM; hit rate 0.49% among 310,000; AID 488977;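 active means initial fluorescence not abnormally high and integrated response B-score, plate-corrected, over 3 SD above library mean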
Kir21 block – blocks the mouse Kir2.1 inward-rectifier potassium channel; HEK293-Kir2.1, FluxOR thallium flux fluorescence; active compounds read low; hit rate 0.85% among 310,000; AID 1672; B-score at 10 µM; P35561;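 active means fluorescence ratio B-score at or below minus 3 SD of library scores, with starting-brightness B-score within 2 SD, cut at about -4.2 in these data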;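 further: channel flux triggered by added potassium and thallium sulfate stimulus; B-score of peak minus minimum fluorescence over baseline after thallium stimulus; more negative B-score means stronger Kir2.1 block with less thallium influx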
Target sequence (P35561 whole entry, looked up): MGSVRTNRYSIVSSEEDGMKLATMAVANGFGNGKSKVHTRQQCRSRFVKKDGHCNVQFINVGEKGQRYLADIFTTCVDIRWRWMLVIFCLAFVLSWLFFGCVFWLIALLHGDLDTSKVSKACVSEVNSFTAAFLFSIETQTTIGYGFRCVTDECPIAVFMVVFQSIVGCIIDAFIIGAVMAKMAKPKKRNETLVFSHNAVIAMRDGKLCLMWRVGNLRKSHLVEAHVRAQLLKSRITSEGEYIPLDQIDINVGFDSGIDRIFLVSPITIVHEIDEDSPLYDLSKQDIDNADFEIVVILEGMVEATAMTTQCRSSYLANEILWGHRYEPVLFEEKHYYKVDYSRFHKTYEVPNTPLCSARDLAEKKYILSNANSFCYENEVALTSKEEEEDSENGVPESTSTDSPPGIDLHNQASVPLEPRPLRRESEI
CHT block – inhibits the human high affinity choline transporter; Q9GZV3; CHT-expressing cells, membrane potential dye, choline response; active compounds read low; B-score at 10 µM; hit rate 0.86% among 310,000;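 active means B-score over 3 SD under the library average, and starting fluorescence ratio not unusually high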;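 further: choline stimulus applied at its EC90 after an EC20 pre-addition; B-score computed on integrated fluorescence ratio after choline addition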
Rce1 inhib – yeast Ras-converting enzyme inhibition | Q03530 | yeast membranes, quenched prenylated peptide cleavage fluorescence | calls only | hit rate 0.27% among 290,000 | AID 2563;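 active means fall in fluorescence gain of 50% or more versus controls, with final raw signal at or below 3038400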
Target sequence (Q03530 whole entry, looked up): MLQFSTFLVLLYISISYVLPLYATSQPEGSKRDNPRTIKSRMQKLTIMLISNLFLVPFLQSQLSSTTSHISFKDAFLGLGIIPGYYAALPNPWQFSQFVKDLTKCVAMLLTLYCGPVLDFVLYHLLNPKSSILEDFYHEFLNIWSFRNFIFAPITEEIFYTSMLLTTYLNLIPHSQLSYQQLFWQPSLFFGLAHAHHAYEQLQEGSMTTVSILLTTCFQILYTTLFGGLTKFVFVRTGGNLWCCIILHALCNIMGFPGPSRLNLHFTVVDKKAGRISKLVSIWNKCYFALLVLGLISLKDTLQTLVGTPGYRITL
TMEM16A act – activates or potentiates the mouse TMEM16A chloride channel; Q8BHY3; HEK293 TMEM16A/YFP-H148Q/I152L, iodide quench fluorescence; active compounds read low; B-score at 10 µM; hit rate 0.3% among 340,000; AID 623877;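 active means fluorescence-ratio B-score plate-corrected deviation score at least 3 library SD below zero, with starting fluorescence score within 5 deviations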;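 further: channel opened by trigger with iodide after compound preincubation; score built on the fluorescence ratio of max minus min over baseline; more negative score means more quench and so TMEM16A activation or potentiation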
TMEM16A inh – mouse TMEM16A channel inhibition, primary screen | Q8BHY3 | normalized B-score (activity score, 25-100; higher = stronger inhibition) at 10 µM | AID 588511 | hit rate 1.2% among 310,000 | HEK293 TMEM16A/YFP iodide influx fluorescence, ionomycin;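 active means ratio plate-corrected score three or more library SD toward inhibition, starting fluorescence score within five deviations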;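 further: score derived from kinetic fluorescence span divided by baseline fluorescence per well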
Each line names hits and unclear results; the compound was inactive in the other large screens. This is a sample that favours compounds with a hit; in the whole collection about 3.2% have one here.

CCOC(=O)C1CCN(C(=O)c2cnn3c(C)cc(C)nc23)CC1	none
O=C(O)CC1NC(=O)N(C2CCCCC2)C1=O (stereo not drawn)	none
COCCn1c(C)cc(C(=O)CSc2ccc3ccccc3n2)c1C	TMEM16A inh 25
CCOC(=O)c1[nH]c2ccc(OC)cc2c1NC(C)=O	none (no result: TMEM16A act)
COc1ccc(F)cc1CSc1nnnn1-c1ccc(O)cc1	TMEM16A inh 25
CC(=O)NCCSc1ccc(S(=O)(=O)N2CCCC2)cn1	TMEM16A act -21 (no result: CHT allo act, Kir21 block, CHT block, Rce1 inhib, TMEM16A inh)
Cc1c(C(=O)NNC(=O)c2cccnc2)cccc1[N+](=O)[O-]	none (no result: CHT allo act, Kir21 block, CHT block, Rce1 inhib, TMEM16A inh)
Cc1ccc2nc(-c3ccncc3)c(NC3CCCC3)n2c1	none
Cc1ccc(CCNC(=O)c2cccc(NC3=NC4CS(=O)(=O)CC4S3)c2)cc1 (stereo not drawn)	none
CCN(CC)CCCn1c2c(c(SCC(=O)Nc3nc(C)cs3)nc1=O)CCC2	none
Cc1ccccc1NC(=S)N1CCCN(Cc2ccc(F)cc2)C1	Kir21 block -4.5
CC(=O)c1c(O)cc(C)n(Cc2ccccc2)c1=O	none
CCc1cc(C(=O)N2CCCC(C(=O)c3ccc(C(F)(F)F)cc3)C2)n(C)n1 (stereo not drawn)	none (no result: CHT allo act, CHT block, TMEM16A inh)
Cc1ccc(-c2nnn(CC(=O)N(c3ccc4c(c3)OCCO4)C(C(=O)NCC3CCCO3)c3ccc(F)cc3)n2)o1 (stereo not drawn)	none (no result: Rce1 inhib)
COc1ccccc1S(=O)(=O)CC(O)COc1ccc(F)cc1Cl (stereo not drawn)	none
COC(=O)[C@]1(C)N[C@H](c2ccc(-c3cccc(Cl)c3)cc2)[C@@H]2C(=O)N(C)C(=O)[C@@H]21	none (no result: CHT allo act, Kir21 block, CHT block, Rce1 inhib, TMEM16A inh)
O=S(=O)(c1ccc(Cl)s1)N1CCN(C/C=C/c2ccccc2)CC1	TMEM16A act -7
CN(c1ccccc1)S(=O)(=O)c1cccc(NC(=O)c2nn(C)c(=O)c3ccccc23)c1	none (no result: CHT allo act, Kir21 block, CHT block, Rce1 inhib, TMEM16A inh)
CC(=O)N1Cc2ccccc2C(C)CC12CCCCC2 (stereo not drawn)	Kir21 block -7.3
CCOc1ccc(S(=O)(=O)N2CCCC(C(=O)N3CCN(CC)CC3)C2)cc1Cl (stereo not drawn)	none
COc1cc(/C=N/n2cnnc2)ccc1OCC(=O)N1CCOCC1	CHT allo act 9.6
CC1CCC(NC(=O)Cn2c(=O)oc3ccccc32)CC1 (stereo not drawn)	none
C(#CCN1CCC(Cc2ccccc2)CC1)COCCOCc1ccccc1	Kir21 block -5
O=c1cc(C(F)(F)F)nc(SC/C=C/c2ccccc2)[nH]1	TMEM16A inh 100
Cc1ccc(C(=O)C(C)OC(=O)CN2C(=O)NC3(CCCC3)C2=O)cc1C (stereo not drawn)	none
CCOc1ccc(NC(=O)c2ccccc2NS(=O)(=O)c2ccc(F)cc2)c([N+](=O)[O-])c1	TMEM16A inh 25
S=C(NCc1ccco1)Nc1ccc(Cl)c(Cl)c1	TMEM16A inh 25
CC(C)c1ccccc1NC(=O)Cn1c(/C=C/c2ccccc2)nc2ccccc21	none (no result: TMEM16A act)
CN(CC(=O)Nc1ccc(Cl)c(C(F)(F)F)c1)C(=O)/C=C/c1cccs1	none (no result: CHT allo act, Kir21 block, CHT block, Rce1 inhib, TMEM16A inh)
CNC[C@H](O)c1ccc(O)c(O)c1	none
CCC(C(=O)OCC(=O)Nc1cc(Cl)cc(Cl)c1)c1ccccc1 (stereo not drawn)	TMEM16A inh 100
CCOC(=O)[C@H]1[C@H]2COc3ccc(Cl)cc3[C@@H]2N2C(=O)c3ccc(F)cc3NC(=O)[C@@]12C	TMEM16A act -13 (no result: Kir21 block, Rce1 inhib)
CC(c1ccccc1)N1CCC(CNC(=S)Nc2cccc(Cl)c2)C1 (stereo not drawn)	Kir21 block -5.9
COc1ccc(C)cc1Nc1n[n+](-c2ccccc2)c(-c2cc(OC)c(OC)cc2Br)s1	Kir21 block -6
CC1Sc2ccc(S(=O)(=O)CCC(=O)NCc3ccccc3)cc2NC1=O (stereo not drawn)	none
O=S(=O)(Nc1ccc(Br)cn1)c1ccc2ccccc2c1	none (no result: Rce1 inhib)
O=C(CCSc1ccc(Cl)cc1)NC12CC3CC(CC(C3)C1)C2	Rce1 inhib active
Cc1cc(C)c2cc(C#N)c(NCCCNC(=O)CCC(=O)O)nc2c1	Rce1 inhib active
COc1cc(/C=C/C(=O)OCC(=O)N2CCN(S(=O)(=O)c3ccc(C)cc3C)CC2)cc(Cl)c1OC	none (no result: CHT allo act, Kir21 block, CHT block, Rce1 inhib, TMEM16A inh)
CC(=O)N1c2ccc3ccccc3c2C(C)CC12CCCCC2 (stereo not drawn)	none
Cc1cc(NCCN2CCOCC2)n2ncc(-c3ccccc3)c2n1	none
O=S(=O)(c1cccc(COc2c(Cl)cccc2Cl)c1)N1CCOCC1	none
c1ccc(COn2nnc3ccccc32)c(COn2nnc3ccccc32)c1	Kir21 block -5.7
Cc1ccc(S(=O)(=O)CC(O)COc2ccc(F)cc2Cl)c(C)c1 (stereo not drawn)	Kir21 block -6.1
CCN1CCN(c2nc3c(c(=O)n(C)c(=O)n3C)n2CCSc2nccc(C)n2)CC1	CHT block -7.5
Cc1ccc2oc(C(=O)NC3CCS(=O)(=O)C3)cc(=O)c2c1 (stereo not drawn)	none
COc1ccc(-c2sc(Nc3ccccc3)n[n+]2-c2ccc(F)cc2)c(C)c1C	CHT block -5.4, TMEM16A act -5
CCOC(=O)c1cnn(-c2ccc(NS(=O)(=O)c3ccc(Cl)cc3)cc2)c1C(F)(F)F	TMEM16A inh 100
O=C1C=C(c2ccc(Oc3ccccc3)cc2)C[C@@H](c2ccc(F)cc2)C1	none (no result: CHT allo act, Kir21 block, CHT block, Rce1 inhib, TMEM16A inh)
CC(C)(NS(=O)(=O)OCC(Cl)(Cl)Cl)c1ccccc1	none
Cc1cc(C)cc(NC(=S)N(Cc2ccc(Br)cc2)Cc2ccc(C(=O)O)cc2)c1	TMEM16A inh 25
O=C(N/N=C/c1cc(Cl)cc(Cl)c1O)c1ccncc1	TMEM16A act -8.8
COc1cc(SC)ccc1C(=O)OCC(=O)NC1CCCCC1	none
CSc1nc2cc(Oc3cccc(Cl)c3Cl)c(Cl)cc2[nH]1	TMEM16A inh 100
O=C(CS(=O)(=O)c1cn(CC(=O)N2CCCC2)c2ccccc12)Nc1ccccc1F	none
Cc1c(Cl)cccc1NC(=S)N1CCCN(Cc2ccc(F)cc2)C1	Kir21 block -6.2
O=C(Nc1ncc(S(=O)(=O)c2ccc([N+](=O)[O-])cc2)s1)c1ccc2ccccc2c1	TMEM16A inh 100
CN(c1ccc(Cl)cc1)c1cc(=O)n(C)c2ccccc12	Kir21 block -7
CCC1=NN2C(=N)/C(=C/c3ccc(OS(=O)(=O)c4ccc(C)cc4)c(OC)c3)C(=O)N=C2S1	none (no result: Rce1 inhib)
COc1ccc(-c2c[n+](CC(=O)OC3CC(C)CCC3C(C)C)c3n2CCC3)cc1 (stereo not drawn)	Kir21 block -5.2

Screening results as filed in PubChem BioAssay.
